According to PubChem BioAssay (Tox21):
“And” between values parts separate entries of the source, which are not always exact repeats. Identical values can stand only once. Results filed as inconclusive are left out. A call without a number means that no potency is given here. Some compounds were tested as several samples or in several runs, with calls that do not always agree. The source made the active and inactive calls. Unless noted, the call rests on the fitted dose curve; in most records, active means well fitted curve in the direction sought with a large enough effect in the repeat runs; inconclusive means weak or mixed curves; inactive means no such curve, though single readings can be large; an effect the other way counts as inactive or inconclusive.

What was measured:
[1] = biological target: Peroxisome proliferator-activated receptor delta (Homo sapiens) (UniProt Q03181); test: qHTS assay to identify small molecule agonists of the peroxisome proliferator-activated receptor delta (PPARd) signaling pathway (AID 743212; calls by dose curve; further: potency means the concentration at half of the fitted maximal effect)
Chain of Peroxisome proliferator-activated receptor delta (Homo sapiens) (Q03181 whole entry, looked up): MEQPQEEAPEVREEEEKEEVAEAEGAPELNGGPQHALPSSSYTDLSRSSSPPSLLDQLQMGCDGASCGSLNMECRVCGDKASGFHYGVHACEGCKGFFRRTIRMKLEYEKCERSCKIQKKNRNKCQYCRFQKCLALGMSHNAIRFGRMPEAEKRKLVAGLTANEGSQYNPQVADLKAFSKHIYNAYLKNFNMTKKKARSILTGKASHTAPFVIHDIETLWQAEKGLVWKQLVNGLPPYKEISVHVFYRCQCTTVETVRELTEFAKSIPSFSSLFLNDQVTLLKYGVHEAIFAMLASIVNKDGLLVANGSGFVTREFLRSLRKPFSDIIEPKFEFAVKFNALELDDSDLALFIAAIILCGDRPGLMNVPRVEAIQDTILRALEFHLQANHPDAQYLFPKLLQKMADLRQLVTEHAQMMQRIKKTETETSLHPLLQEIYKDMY
Summary of the method: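 GeneBLAzer PPARd UAS-bla HEK293H cells (beta-lactamase reporter under UAS control), plated and rested 5 h at 37 C, then exposed to compounds in DMSO at 37 C; LiveBLAzer B/G FRET substrate added, 2 h room temperature, fluorescence read.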

[2] = biological target: Peroxisome proliferator-activated receptor delta (Homo sapiens) (UniProt Q03181); test: qHTS assay to identify small molecule antagonists of the peroxisome proliferator-activated receptor delta (PPARd) signaling pathway (AID 743215; active means well fitted inhibition curve with a large enough effect in the signal ratio in the repeat runs, not every such curve was filed as active; the % refers to the signal ratio; further: potency means the concentration at half of the fitted maximal effect)
Summary of the method: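 PPARd UAS-bla HEK293H cells were pre-incubated 5 h at 37 C, then given test compounds in DMSO plus agonist L165041 (300 nM final). After 17 h at 37 C, beta-lactamase FRET substrate was added; fluorescence read after 2 h at room temperature.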

[3] = biological target: Bile acid receptor (Homo sapiens) (UniProt Q96RI1); test: qHTS assay to identify small molecule antagonists of the farnesoid-X-receptor (FXR) signaling pathway (AID 743217; active means well fitted inhibition curve with a large enough effect in the signal ratio in the repeat runs, not every such curve was filed as active; the % refers to the signal ratio)
Chain of Bile acid receptor (Homo sapiens) (Q96RI1 whole entry, looked up): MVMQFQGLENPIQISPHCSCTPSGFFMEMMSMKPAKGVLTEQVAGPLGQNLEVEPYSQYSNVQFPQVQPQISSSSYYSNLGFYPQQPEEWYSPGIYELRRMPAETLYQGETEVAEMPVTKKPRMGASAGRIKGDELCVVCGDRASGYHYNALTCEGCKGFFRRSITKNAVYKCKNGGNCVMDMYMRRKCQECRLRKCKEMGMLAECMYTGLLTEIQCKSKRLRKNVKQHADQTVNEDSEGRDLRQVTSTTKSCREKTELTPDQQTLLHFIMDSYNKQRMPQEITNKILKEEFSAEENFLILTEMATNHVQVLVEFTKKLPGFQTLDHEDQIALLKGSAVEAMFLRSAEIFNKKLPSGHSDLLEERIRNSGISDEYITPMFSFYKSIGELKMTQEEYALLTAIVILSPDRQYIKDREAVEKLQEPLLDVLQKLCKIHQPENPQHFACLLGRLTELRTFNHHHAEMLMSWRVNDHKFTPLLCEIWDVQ
Summary of the method: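 FXR-UAS-bla HEK 293T cells pre-incubated 5 h at 37 °C, then exposed to compounds with chenodeoxycholic acid (50 uM final) for 16 h at 37 °C. Beta-lactamase reporter read by LiveBLAzer B/G FRET substrate fluorescence after 2 h at room temperature.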

[4] = biological target: Bile acid receptor (Homo sapiens) (UniProt Q96RI1); test: qHTS assay to identify small molecule agonists of the farnesoid-X-receptor (FXR) signaling pathway (AID 743220; active means well fitted activation curve with a large enough effect in the signal ratio in the repeat runs, not every such curve was filed as active; the % refers to the signal ratio)
Summary of the method: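 Beta-lactamase reporter under UAS control in GeneBLAzer FXR HEK 293T cells (5000/well) measured with LiveBLAzer FRET substrate after 2 h at room temperature. Compound exposure lasted 16 h at 37C.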

[5] = qHTS assay to identify small molecule antagonists of the farnesoid-X-receptor (FXR) signaling pathway - cell viability counter screen (AID 743221; active means well fitted cell-killing curve with a large enough effect in the repeat runs, not every such curve was filed as active; further: nearly all actives have a fitted effect of over 50% in size; further: potency means the concentration at half of the fitted maximal effect)
Summary of the method: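 Luminescence from CellTiter-Glo measures cytotoxicity in GeneBLAzer FXR-UAS-bla HEK 293T cells. Cells were exposed to compounds with 50 uM chenodeoxycholic acid (final) for 16 h at 37 C, in wells also used for the reporter readout.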

[6] = biological target: Vitamin D3 receptor (Homo sapiens) (UniProt P11473); test: qHTS assay to identify small molecule agonists of the vitamin D receptor (VDR) signaling pathway (AID 743222; calls by dose curve; further: potency means the concentration at half of the fitted maximal effect)
Chain of Vitamin D3 receptor (Homo sapiens) (P11473 whole entry, looked up): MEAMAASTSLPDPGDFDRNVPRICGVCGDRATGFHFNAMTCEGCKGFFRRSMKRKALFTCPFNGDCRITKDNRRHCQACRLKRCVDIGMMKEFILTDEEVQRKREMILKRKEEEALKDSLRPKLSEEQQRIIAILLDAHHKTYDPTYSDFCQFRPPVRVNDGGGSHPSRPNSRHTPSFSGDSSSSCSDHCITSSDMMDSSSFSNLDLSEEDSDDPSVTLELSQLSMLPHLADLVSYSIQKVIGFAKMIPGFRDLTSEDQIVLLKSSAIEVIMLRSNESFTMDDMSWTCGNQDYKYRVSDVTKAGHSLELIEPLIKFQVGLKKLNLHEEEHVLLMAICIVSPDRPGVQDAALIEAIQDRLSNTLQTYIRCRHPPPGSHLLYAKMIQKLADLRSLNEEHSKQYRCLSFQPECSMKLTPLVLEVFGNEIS
Summary of the method: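 VDR-bla cells were plated 4 h at 37C/5% CO2, then exposed to compounds in DMSO for 16 h. After LiveBLAzer B/G FRET substrate addition and 2 h at room temperature, beta-lactamase reporter fluorescence was read.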

[7] = biological target: Vitamin D3 receptor (Homo sapiens) (UniProt P11473); test: qHTS assay to identify small molecule antagonists of the vitamin D receptor (VDR) signaling pathway (AID 743223; active means well fitted inhibition curve with a large enough effect in the signal ratio in the repeat runs, not every such curve was filed as active; the % refers to the signal ratio; further: potency means the concentration at half of the fitted maximal effect)
Summary of the method: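 Antagonist mode uses 1alpha,25-dihydroxyvitamin D3 at 3 nM final as stimulus. VDR-bla cells receive compounds in DMSO, incubate 16 h at 37C, then a beta-lactamase FRET substrate for 2 h at room temperature before fluorescence measurement.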

[8] = qHTS assay to identify small molecule agonists of the vitamin D receptor (VDR) signaling pathway - cell viability counter screen (AID 743224); further: nearly all actives have a fitted effect of over 50% in size; further: potency means the concentration at half of the fitted maximal effect
Summary of the method: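 VDR-bla cells were preincubated 4 h at 37C/5% CO2, then exposed to compounds for 16 h. After the 2 h room-temperature bla FRET read, CellTiter-Glo was added to the same wells and luminescence read after 30 min.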

[9] = qHTS assay to identify small molecule agonists of the NFkB signaling pathway - cell viability counter screen (AID 1159515; calls by dose curve; further: nearly all actives have a fitted effect of over 55% in size; further: potency means the concentration at half of the fitted maximal effect)
Summary of the method: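 NFkB-bla ME-180 cells, 2,000/well, were plated overnight at 37 C, 5% CO2, then exposed to compounds in DMSO for 5 hr. After the bla FRET read, CellTiter-Glo was added to the same wells; luminescence was read after 30 min at room temperature.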

[10] = qHTS assay to identify small molecule agonists of the endoplasmic reticulum stress response signaling pathway (AID 1159516; active means well fitted activation curve with a large enough effect in the signal ratio in the repeat runs, not every such curve was filed as active; the % refers to the signal ratio; further: potency means the concentration at half of the fitted maximal effect)
Summary of the method: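 CellSensor ESRE-bla HeLa cells, carrying a beta-lactamase reporter driven by the ER stress response element, were plated overnight and exposed to compounds for 5 hr at 37 C. Reporter activity was read as FRET substrate fluorescence after 2 hr at room temperature.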

[11] = qHTS assay to identify small molecule agonists of the endoplasmic reticulum stress response signaling pathway - cell viability counter screen (AID 1159517; calls by dose curve; further: nearly all actives have a fitted effect of over 50% in size; further: potency means the concentration at half of the fitted maximal effect)
Summary of the method: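 Luminescence readout: CellTiter-Glo, 30 min RT, same wells as the ESRE-bla reporter read. HeLa ESRE-bla, 1,500 cells/well, o/n 37 C; cpd 5 hr 37 C/5% CO2.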

[12] = qHTS assay to identify small molecule antagonists of the retinoid-related orphan receptor gamma (ROR-gamma) signaling pathway - cell viability counter screen (AID 1159520); further: nearly all actives have a fitted effect of over 50% in size; further: potency means the concentration at half of the fitted maximal effect
Summary of the method: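 Tet-on ROR gamma CHO cells (1,000/well) were plated 4 hr, given compounds in DMSO for 2 hr at 37 C, then induced with 1 uM final doxycycline for 16 hr. Viability was read as ATP by CellTiter-Glo luminescence after 30 min.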

[13] = biological target: Nuclear receptor ROR-gamma (Homo sapiens) (UniProt P51449); test: qHTS assay to identify small molecule antagonists of the retinoid-related orphan receptor gamma (ROR-gamma) signaling pathway (AID 1159521; further: nearly all actives have a fitted effect of over 50% in size; further: potency means the concentration at half of the fitted maximal effect)
Summary of the method: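 CHO Tet-on RORγ, RORE-luc reporter. Cpd 2 h pre-incubation, then dox hyclate 1 uM final, 16 h, 37 C/5% CO2. ONE-Glo luminescence; decrease = antagonist.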

[14] = qHTS assay to identify small molecule agonists of the AP-1 signaling pathway - cell viability counter screen (AID 1159525; calls by dose curve; further: nearly all actives have a fitted effect of over 55% in size; further: potency means the concentration at half of the fitted maximal effect)
Summary of the method: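 ME-180 AP-1-bla, 2500 cells/well, Opti-MEM + 0.5% dialyzed FBS; overnight 37 °C; cpd 15-pt titration, 5 h 37 °C; CellTiter-Glo 30 min RT; luminescence read; normalised to TOAB and DMSO controls.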

[15] = qHTS assay to identify small molecule agonists of the peroxisome proliferator-activated receptor delta (PPARd) signaling pathway - cell viability counter screen (AID 743211); further: nearly all actives have a fitted effect of over 55% in size; further: potency means the concentration at half of the fitted maximal effect
Summary of the method: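 HEK293H PPARd-bla, 3000 cells/well; 5 h preincubation 37C/5% CO2; cpd in DMSO, 17 h 37C; B/G FRET substrate 2 h RT; CellTiter-Glo 30 min RT, luminescence.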

[16] = qHTS assay to identify small molecule agonists of the farnesoid-X-receptor (FXR) signaling pathway - cell viability counter screen (AID 743218); further: nearly all actives have a fitted effect of over 45% in size; further: potency means the concentration at half of the fitted maximal effect
Summary of the method: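 FXR-UAS-bla HEK 293T cells, plated 5 h at 37 C, were exposed to compounds for 16 h at 37 C. CellTiter-Glo was then added to the same wells as the bla readout; luminescence read after 30 min at room temperature.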

[17] = qHTS assay to identify small molecule antagonists of the vitamin D receptor (VDR) signaling pathway - cell viability counter screen (AID 743225); further: nearly all actives have a fitted effect of over 50% in size; further: potency means the concentration at half of the fitted maximal effect
Summary of the method: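 Read-out: CellTiter-Glo luminescence measured 30 min after reagent addition at room temperature. Cells were VDR-bla HEK 293T exposed 16 h at 37C, 5% CO2, to compound with 3 nM final calcitriol agonist.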

[18] = qHTS assay to identify small molecule agonists of the AP-1 signaling pathway (AID 1159526; calls by dose curve; further: potency means the concentration at half of the fitted maximal effect)
[19] = qHTS assay to identify small molecule antagonists of the peroxisome proliferator-activated receptor delta (PPARd) signaling pathway - cell viability counter screen (AID 743213); further: nearly all actives have a fitted effect of over 50% in size; further: potency means the concentration at half of the fitted maximal effect
Summary of the method: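 Agonist-stimulated (L165041, 300 nM final) HEK293H PPARd UAS-bla cells are exposed to compounds for 17 h at 37 C, and ATP-based luminescence (CellTiter-Glo) from the same wells reports cytotoxicity.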

Structure (SMILES)	Potency [1]	Potency [2]	Potency [3]	outcome [4]	Potency [5]	Potency [6]	Potency [7]	Potency [8]	Potency [9]	Potency [10]	Potency [11]	Potency [12]	Potency [13]	Potency [14]	Potency [15]	Potency [16]	Potency [17]	Potency [18]	Potency [19]
CCc1nc(N)nc(N)c1-c1ccc(Cl)cc1	inactive	inactive	inactive	inactive	24.9 µM (active)	inactive	inactive	17.4 µM (active)	inactive	inactive	inactive	inactive	inactive	inactive	–	–	–	–	–
CC(C)C(=O)Nc1ccc([N+](=O)[O-])c(C(F)(F)F)c1	–	–	inactive	inactive	inactive	–	–	inactive	inactive	inactive	inactive	inactive	28.1 µM (active) and 10.9 µM (active) and 33.5 µM (active)	inactive	inactive	inactive	inactive	inactive	–
Cc1cc(C)nc(NS(=O)(=O)c2ccc(N)cc2)n1	inactive	inactive	inactive	inactive	inactive	–	–	inactive	inactive	inactive	inactive	inactive	–	inactive	inactive	inactive	inactive	inactive	inactive
Oc1ccccc1	–	–	inactive	inactive	inactive	–	–	inactive	inactive	inactive	inactive	inactive	inactive	inactive	inactive	inactive	inactive	inactive	–
CN(C)CCOC(c1ccccc1)c1ccccc1	–	–	–	–	inactive	–	–	inactive	inactive	inactive	inactive	inactive	inactive	inactive	inactive	inactive	inactive	49.3 µM (active)	–
O=C1c2c(O)cccc2Cc2cccc(O)c21	inactive	–	inactive	inactive	inactive	–	–	inactive	inactive	–	inactive	inactive	inactive	inactive	inactive	inactive	inactive	inactive	inactive
Cc1cc(=O)oc2cc(O)ccc12	43.6 µM (active) and 26.6 µM (active)	–	–	–	inactive	21.1 µM (active)	–	inactive	inactive	49 µM (active) and 19 µM (active)	inactive	inactive	–	inactive	inactive	inactive	inactive	inactive	inactive
Cc1ccc(S(=O)(=O)O)cc1	–	–	–	–	inactive	–	–	inactive	inactive	inactive	inactive	inactive	–	inactive	inactive	inactive	inactive	inactive	inactive
O=C(O)c1ccccc1	–	–	–	–	inactive	inactive	inactive	inactive	inactive	inactive	inactive	inactive	inactive	inactive	inactive	inactive	inactive	inactive	–
CC(=O)CCC(=O)O	–	–	–	–	inactive	inactive	inactive	inactive	inactive	inactive	inactive	inactive	inactive	inactive	inactive	inactive	inactive	inactive	–
CC(O)(P(=O)(O)O)P(=O)(O)O	–	–	–	–	inactive	–	–	inactive	inactive	inactive	inactive	inactive	–	inactive	inactive	inactive	inactive	inactive	–
CCCCCCCCCCCC[N+](C)(C)Cc1ccccc1	–	26.6 µM (active)	–	–	53.9 µM (active) and 59.7 µM (active) and 29.8 µM (active)	inactive	42.8 µM (active) and 53.2 µM (active)	27 µM (active) and 29.9 µM (active) and 13.3 µM (active)	53.9 µM (active) and 47.4 µM (active) and 23.9 µM (active)	–	17 µM (active) and 21.2 µM (active) and 26.8 µM (active)	67.3 µM (active) and 66.4 µM (active) and inactive	47.6 µM (active) and 21.1 µM (active)	23.9 µM (active)	27 µM (active) and 18.9 µM (active) and 23.7 µM (active)	17 µM (active) and 21.2 µM (active)	19.1 µM (active) and 15 µM (active) and 21.3 µM (active)	–	–
COc1ccc2c(c1)c(CC(=O)O)c(C)n2C(=O)c1ccc(Cl)cc1	–	–	–	–	inactive	–	–	inactive	inactive	inactive	inactive	inactive	–	inactive	inactive	inactive	inactive	inactive	–
CC(C)c1c(C(=O)Nc2ccccc2)c(-c2ccccc2)c(-c2ccc(F)cc2)n1CC[C@@H](O)C[C@@H](O)CC(=O)O	–	–	–	–	inactive	inactive	inactive	inactive	inactive	inactive	inactive	–	1.86 µM (active) and 11.4 µM (active) and 2.66 µM (active)	inactive	inactive	inactive	inactive	inactive	inactive
CC/C(=C(\c1ccccc1)c1ccc(OCCN(C)C)cc1)c1ccccc1	–	–	–	–	inactive and 49.4 µM (active) and 54.9 µM (active)	–	–	–	26.8 µM (active) [middle of 5 runs]	–	49 µM (active) [middle of 4 runs]	61.1 µM (active) [middle of 4 runs]	27.5 µM (active) [middle of 5 runs]	23.9 µM (active) [middle of 5 runs]	–	–	inactive and 15.6 µM (active) and 21.3 µM (active)	–	54.9 µM (active) and 17.5 µM (active)
CN(C)C(=S)SC(=S)N(C)C	–	0.596 µM (active)	–	–	564 nM (active) and 1.68 µM (active)	–	27.5 µM (active)	1.26 µM (active) and 692 nM (active) and 1.06 µM (active)	5.02 µM (active) and 977 nM (active) and 6.74 µM (active)	–	inactive	2.37 µM (active)	703 nM (active) and 770 nM (active) and 1.06 µM (active)	11.2 µM (active) and 5.49 µM (active) and 16.9 µM (active)	710 nM (active) and 389 nM (active) and 1.33 µM (active)	502 nM (active) and 2.45 µM (active) and 1.68 µM (active)	inactive	–	3.99 µM (active) and 549 nM (active) and 944 nM (active)
Cc1ncc([N+](=O)[O-])n1C	inactive	inactive	inactive	inactive	inactive	inactive	inactive	inactive	inactive	inactive	inactive	inactive	–	inactive	inactive	inactive	inactive	inactive	inactive
CCCCCCc1ccc(O)cc1O	–	–	–	–	inactive	inactive	inactive	38.9 µM (active) and inactive	inactive	inactive	inactive	61.3 µM (active) and inactive	inactive	43.8 µM (active) and inactive	43.8 µM (active) and inactive	inactive	49 µM (active)	–	inactive
O=C1O[C@H]([C@@H](O)CO)C(O)=C1O	–	–	–	–	inactive	–	–	inactive	inactive	inactive	inactive	inactive	inactive	inactive	inactive	inactive	inactive	inactive	–
CNNCc1ccc(C(=O)NC(C)C)cc1	–	–	–	–	inactive	inactive	inactive	inactive	inactive	inactive	inactive	inactive	–	inactive	inactive	inactive	inactive	inactive	–
